The values that follow come from paper PMC11006913.

Common to all, as to assay: PBM; 200 nM protein, PBS
Conditions in all cases: dsDNA, one strand shown

In experiment [1] the target is T1, PAX4 (Homo sapiens, UniProt O43316 9-242, R200K).
T1 sequence: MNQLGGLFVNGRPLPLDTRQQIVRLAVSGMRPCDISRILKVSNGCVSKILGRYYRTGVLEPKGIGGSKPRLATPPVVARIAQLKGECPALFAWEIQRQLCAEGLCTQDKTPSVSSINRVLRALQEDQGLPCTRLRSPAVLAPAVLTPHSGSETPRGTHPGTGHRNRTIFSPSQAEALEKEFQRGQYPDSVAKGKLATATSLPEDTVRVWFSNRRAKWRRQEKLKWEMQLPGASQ

Experiment [2] has as its target T2, PAX4 (Homo sapiens, UniProt O43316 9-242).
T2 sequence: T1 sequence with K192R

Experiment [3] deals with T3, PAX4 (Homo sapiens, UniProt O43316 9-242, R200Q).
T3 sequence: T1 sequence with K192Q

Experiment [4] addresses T4, PAX4 (Homo sapiens, UniProt O43316 9-242, F177V).
T4 sequence: T1 sequence with F169V, K192R

Experiment [5] deals with T5, PAX4 (Homo sapiens, UniProt O43316 9-242, F177Y).
T5 sequence: T1 sequence with F169Y, K192R

Experiment [6] addresses T6, PAX4 (Homo sapiens, UniProt O43316 9-242, R227W).
T6 sequence: T1 sequence with K192R, R219W

For the next experiment, the target named is CRX (Homo sapiens, UniProt O43186 26-111, R41L).
Experiment [7] addresses PRRX1 (Homo sapiens, UniProt P54821 80-166, F113S).
In experiment [8] the target is HOXB6 (Homo sapiens, UniProt P17509 132-218, K202E).
Experiment [9] deals with HOXA2 (Homo sapiens, UniProt O43364 129-215, R185T).
The target in experiment [10] is HOXA2 (Homo sapiens, UniProt O43364 129-215, R185K).
Experiment [11] concerns the target PROP1 (Homo sapiens, UniProt O75360 56-141).
In experiment [12] the target is PROP1 (Homo sapiens, UniProt O75360 56-141, R99H).
The target of experiment [13] is PROP1 (Homo sapiens, UniProt O75360 56-141, F88S).
In experiment [14] the target is HOXA2 (Homo sapiens, UniProt O43364 129-215, Y150S).
Experiment [15] concerns the target PRRX1 (Homo sapiens, UniProt P54821 80-166).
For experiment [16], the target named is HOXA2 (Homo sapiens, UniProt O43364 129-215).
For experiment [17], the target named is HOXB6 (Homo sapiens, UniProt P17509 132-218).
The target in experiment [18] is NKX3-2 (Homo sapiens, UniProt P78367 192-278, P234S).
Experiment [19] addresses NKX3-2 (Homo sapiens, UniProt P78367 192-278).

Where a chain is given by its changes, count along the chain named.

PRRX1 (Homo sapiens, UniProt P54821 80-166, F113S), sequence (P54821 80-166 F113S): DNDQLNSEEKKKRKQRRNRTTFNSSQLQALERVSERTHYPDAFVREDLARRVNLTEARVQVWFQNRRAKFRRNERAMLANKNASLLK
PROP1 (Homo sapiens, UniProt O75360 56-141), sequence (O75360 56-141): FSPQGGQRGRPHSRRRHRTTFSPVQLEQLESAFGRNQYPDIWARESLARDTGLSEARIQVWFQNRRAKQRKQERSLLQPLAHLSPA
NKX3-2 (Homo sapiens, UniProt P78367 192-278, P234S), sequence (P78367 192-278 P234S): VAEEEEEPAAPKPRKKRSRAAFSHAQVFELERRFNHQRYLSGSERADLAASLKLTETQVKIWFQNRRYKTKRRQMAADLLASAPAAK
HOXA2 (Homo sapiens, UniProt O43364 129-215, R185T), sequence (O43364 129-215 R185T): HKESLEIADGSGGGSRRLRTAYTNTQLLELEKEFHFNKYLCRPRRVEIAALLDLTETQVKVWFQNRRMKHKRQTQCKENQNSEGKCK
PRRX1 (Homo sapiens, UniProt P54821 80-166), sequence (P54821 80-166): as the sequence (P54821 80-166 F113S) above, with S34F counted along it
PROP1 (Homo sapiens, UniProt O75360 56-141, R99H), sequence (O75360 56-141 R99H): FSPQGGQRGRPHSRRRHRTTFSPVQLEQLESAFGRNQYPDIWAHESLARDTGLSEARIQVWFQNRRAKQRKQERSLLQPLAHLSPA
NKX3-2 (Homo sapiens, UniProt P78367 192-278), sequence (P78367 192-278): as the sequence (P78367 192-278 P234S) above, with S43P counted along it
HOXB6 (Homo sapiens, UniProt P17509 132-218), sequence (P17509 132-218): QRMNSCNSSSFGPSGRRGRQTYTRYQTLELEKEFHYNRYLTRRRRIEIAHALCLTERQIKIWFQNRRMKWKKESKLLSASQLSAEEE
CRX, sequence (O43186 26-111 R41L): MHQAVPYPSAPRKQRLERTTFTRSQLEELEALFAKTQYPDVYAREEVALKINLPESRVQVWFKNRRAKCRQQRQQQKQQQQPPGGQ
HOXB6 (Homo sapiens, UniProt P17509 132-218, K202E), sequence (P17509 132-218 K202E): as the sequence (P17509 132-218) above, with K71E counted along it
HOXA2 (Homo sapiens, UniProt O43364 129-215), sequence (O43364 129-215): as the sequence (O43364 129-215 R185T) above, with T57R counted along it
HOXA2 (Homo sapiens, UniProt O43364 129-215, R185K), sequence (O43364 129-215 R185K): as the sequence (O43364 129-215 R185T) above, with T57K counted along it
HOXA2 (Homo sapiens, UniProt O43364 129-215, Y150S), sequence (O43364 129-215 Y150S): as the sequence (O43364 129-215 R185T) above, with Y22S, T57R counted along it
PROP1 (Homo sapiens, UniProt O75360 56-141, F88S), sequence (O75360 56-141 F88S): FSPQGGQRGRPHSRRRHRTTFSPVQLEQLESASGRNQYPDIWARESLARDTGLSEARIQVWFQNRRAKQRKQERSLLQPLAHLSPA

As for ACGAATTA, the binding signal in the experiment with PAX4 [1] is 11.6 upbm affinity estimate (log intensity, higher = more binding, comparable within an allelic series); with PAX4 [2], 12.1 upbm affinity estimate (log intensity, higher = more binding, comparable within an allelic series); in the experiment with PAX4 [3] it was 11.7 upbm affinity estimate (log intensity, higher = more binding, comparable within an allelic series); in the experiment with PAX4 [4], 10.3 upbm affinity estimate (log intensity, higher = more binding, comparable within an allelic series); with PAX4 [5] it was 11 upbm affinity estimate (log intensity, higher = more binding, comparable within an allelic series); with PAX4 [6], 10.8 upbm affinity estimate (log intensity, higher = more binding, comparable within an allelic series).
For CCGGGCTC, the binding signal was 9.24 upbm affinity estimate (log intensity, higher = more binding, comparable within an allelic series) in the experiment with PAX4 [1]; 9.31 upbm affinity estimate (log intensity, higher = more binding, comparable within an allelic series) with PAX4 [2]; 9.36 upbm affinity estimate (log intensity, higher = more binding, comparable within an allelic series) with PAX4 [3]; 9.17 upbm affinity estimate (log intensity, higher = more binding, comparable within an allelic series) with PAX4 [4]; 9.16 upbm affinity estimate (log intensity, higher = more binding, comparable within an allelic series) in the experiment with PAX4 [5]; 9.23 upbm affinity estimate (log intensity, higher = more binding, comparable within an allelic series) with PAX4 [6].
On to AAATTAAG, for which the binding signal was 11.5 upbm affinity estimate (log intensity, higher = more binding, comparable within an allelic series) in the experiment with PAX4 [1]; 12.1 upbm affinity estimate (log intensity, higher = more binding, comparable within an allelic series) in the experiment with PAX4 [2]; 11.8 upbm affinity estimate (log intensity, higher = more binding, comparable within an allelic series) with PAX4 [3]; 10.4 upbm affinity estimate (log intensity, higher = more binding, comparable within an allelic series) in the experiment with PAX4 [4]; 10.8 upbm affinity estimate (log intensity, higher = more binding, comparable within an allelic series) with PAX4 [5]; 10.8 upbm affinity estimate (log intensity, higher = more binding, comparable within an allelic series) with PAX4 [6].
Take CGTATTAA: the binding signal with PAX4 [1] is 11.8 upbm affinity estimate (log intensity, higher = more binding, comparable within an allelic series); with PAX4 [2], 12.2 upbm affinity estimate (log intensity, higher = more binding, comparable within an allelic series); with PAX4 [3] it was 11.5 upbm affinity estimate (log intensity, higher = more binding, comparable within an allelic series); with PAX4 [4], 10.5 upbm affinity estimate (log intensity, higher = more binding, comparable within an allelic series); in the experiment with PAX4 [5] it was 11 upbm affinity estimate (log intensity, higher = more binding, comparable within an allelic series); in the experiment with PAX4 [6] it was 11 upbm affinity estimate (log intensity, higher = more binding, comparable within an allelic series). Besides, the binding signal with CRX was 11.2 upbm affinity estimate (log intensity, higher = more binding, comparable within an allelic series).
For the sequence ATTAGCTA, the binding signal is 11.4 upbm affinity estimate (log intensity, higher = more binding, comparable within an allelic series) with PAX4 [1]; 11.7 upbm affinity estimate (log intensity, higher = more binding, comparable within an allelic series) with PAX4 [2]; 11.4 upbm affinity estimate (log intensity, higher = more binding, comparable within an allelic series) in the experiment with PAX4 [3]; 10.2 upbm affinity estimate (log intensity, higher = more binding, comparable within an allelic series) in the experiment with PAX4 [4]; 10.6 upbm affinity estimate (log intensity, higher = more binding, comparable within an allelic series) with PAX4 [5]; 10.6 upbm affinity estimate (log intensity, higher = more binding, comparable within an allelic series) with PAX4 [6].
For CCGAAGCC, the binding signal in the experiment with PAX4 [1] was 9.25 upbm affinity estimate (log intensity, higher = more binding, comparable within an allelic series); with PAX4 [2], 9.26 upbm affinity estimate (log intensity, higher = more binding, comparable within an allelic series); in the experiment with PAX4 [3], 9.27 upbm affinity estimate (log intensity, higher = more binding, comparable within an allelic series); with PAX4 [4], 9.17 upbm affinity estimate (log intensity, higher = more binding, comparable within an allelic series); with PAX4 [5], 9.2 upbm affinity estimate (log intensity, higher = more binding, comparable within an allelic series); with PAX4 [6], 9.18 upbm affinity estimate (log intensity, higher = more binding, comparable within an allelic series).
As for GATATTAA, the binding signal in the experiment with PAX4 [1] was 11.2 upbm affinity estimate (log intensity, higher = more binding, comparable within an allelic series); with PAX4 [2], 11.5 upbm affinity estimate (log intensity, higher = more binding, comparable within an allelic series); with PAX4 [3] it was 11.2 upbm affinity estimate (log intensity, higher = more binding, comparable within an allelic series); with PAX4 [4], 10.3 upbm affinity estimate (log intensity, higher = more binding, comparable within an allelic series); with PAX4 [5] it was 10.5 upbm affinity estimate (log intensity, higher = more binding, comparable within an allelic series); with PAX4 [6], 10.6 upbm affinity estimate (log intensity, higher = more binding, comparable within an allelic series).
As to CTCGCCTC, the binding signal is 9.23 upbm affinity estimate (log intensity, higher = more binding, comparable within an allelic series) with PAX4 [1]; 9.21 upbm affinity estimate (log intensity, higher = more binding, comparable within an allelic series) with PAX4 [2]; 9.24 upbm affinity estimate (log intensity, higher = more binding, comparable within an allelic series) in the experiment with PAX4 [3]; 9.31 upbm affinity estimate (log intensity, higher = more binding, comparable within an allelic series) with PAX4 [4]; 9.3 upbm affinity estimate (log intensity, higher = more binding, comparable within an allelic series) with PAX4 [5]; 9.28 upbm affinity estimate (log intensity, higher = more binding, comparable within an allelic series) in the experiment with PAX4 [6].
For AGCCTGAG, the binding signal is 9.28 upbm affinity estimate (log intensity, higher = more binding, comparable within an allelic series) with PRRX1 [7]; 8.98 upbm affinity estimate (log intensity, higher = more binding, comparable within an allelic series) with HOXB6 [8]; 7.3 upbm affinity estimate (log intensity, higher = more binding, comparable within an allelic series) in the experiment with HOXA2 [9]; 10.4 upbm affinity estimate (log intensity, higher = more binding, comparable within an allelic series) with HOXA2 [10]; 6.61 upbm affinity estimate (log intensity, higher = more binding, comparable within an allelic series) with PROP1 [11]; 6.62 upbm affinity estimate (log intensity, higher = more binding, comparable within an allelic series) in the experiment with PROP1 [12]. Also, the binding signal was 6.73 upbm affinity estimate (log intensity, higher = more binding, comparable within an allelic series) with PROP1 [13]; 10.5 upbm affinity estimate (log intensity, higher = more binding, comparable within an allelic series) with HOXA2 [14]; 9.12 upbm affinity estimate (log intensity, higher = more binding, comparable within an allelic series) with PRRX1 [15]; 7.33 upbm affinity estimate (log intensity, higher = more binding, comparable within an allelic series) with HOXA2 [16]; 8.88 upbm affinity estimate (log intensity, higher = more binding, comparable within an allelic series) with HOXB6 [17].
On to GGCGCGAC, for which the binding signal in the experiment with PAX4 [1] is 9.13 upbm affinity estimate (log intensity, higher = more binding, comparable within an allelic series); with PAX4 [2], 9.13 upbm affinity estimate (log intensity, higher = more binding, comparable within an allelic series); with PAX4 [3], 9.1 upbm affinity estimate (log intensity, higher = more binding, comparable within an allelic series); in the experiment with PAX4 [4] it was 9.14 upbm affinity estimate (log intensity, higher = more binding, comparable within an allelic series); in the experiment with PAX4 [5], 9.06 upbm affinity estimate (log intensity, higher = more binding, comparable within an allelic series); with PAX4 [6] it was 9.21 upbm affinity estimate (log intensity, higher = more binding, comparable within an allelic series).
Turning to GCCAGAGC, the binding signal with PAX4 [1] is 9.17 upbm affinity estimate (log intensity, higher = more binding, comparable within an allelic series); with PAX4 [2], 9.13 upbm affinity estimate (log intensity, higher = more binding, comparable within an allelic series); with PAX4 [3], 9.26 upbm affinity estimate (log intensity, higher = more binding, comparable within an allelic series); with PAX4 [4], 9.3 upbm affinity estimate (log intensity, higher = more binding, comparable within an allelic series); in the experiment with PAX4 [5] it was 9.28 upbm affinity estimate (log intensity, higher = more binding, comparable within an allelic series); in the experiment with PAX4 [6] it was 9.34 upbm affinity estimate (log intensity, higher = more binding, comparable within an allelic series).
As for AAATTAGG, the binding signal with PAX4 [1] is 11.4 upbm affinity estimate (log intensity, higher = more binding, comparable within an allelic series); with PAX4 [2], 11.9 upbm affinity estimate (log intensity, higher = more binding, comparable within an allelic series); with PAX4 [3], 11.5 upbm affinity estimate (log intensity, higher = more binding, comparable within an allelic series); with PAX4 [4], 10.2 upbm affinity estimate (log intensity, higher = more binding, comparable within an allelic series); in the experiment with PAX4 [5], 10.5 upbm affinity estimate (log intensity, higher = more binding, comparable within an allelic series); with PAX4 [6], 10.6 upbm affinity estimate (log intensity, higher = more binding, comparable within an allelic series).
For ATTGATTA, the binding signal in the experiment with PRRX1 [7] was 11.1 upbm affinity estimate (log intensity, higher = more binding, comparable within an allelic series).
On to AGCGCTGC, for which the binding signal with PAX4 [1] is 9.36 upbm affinity estimate (log intensity, higher = more binding, comparable within an allelic series); with PAX4 [2] it was 9.27 upbm affinity estimate (log intensity, higher = more binding, comparable within an allelic series); in the experiment with PAX4 [3], 9.34 upbm affinity estimate (log intensity, higher = more binding, comparable within an allelic series); with PAX4 [4] it was 9.36 upbm affinity estimate (log intensity, higher = more binding, comparable within an allelic series); with PAX4 [5], 9.24 upbm affinity estimate (log intensity, higher = more binding, comparable within an allelic series); with PAX4 [6], 9.35 upbm affinity estimate (log intensity, higher = more binding, comparable within an allelic series).
As to GGGCGCGA, the binding signal in the experiment with PAX4 [1] is 9.18 upbm affinity estimate (log intensity, higher = more binding, comparable within an allelic series); with PAX4 [2], 9.18 upbm affinity estimate (log intensity, higher = more binding, comparable within an allelic series); with PAX4 [3], 9.16 upbm affinity estimate (log intensity, higher = more binding, comparable within an allelic series); with PAX4 [4], 9.01 upbm affinity estimate (log intensity, higher = more binding, comparable within an allelic series); in the experiment with PAX4 [5], 9.02 upbm affinity estimate (log intensity, higher = more binding, comparable within an allelic series); in the experiment with PAX4 [6], 9.14 upbm affinity estimate (log intensity, higher = more binding, comparable within an allelic series). The binding signal with NKX3-2 [18] is 10.6 upbm affinity estimate (log intensity, higher = more binding, comparable within an allelic series); in the experiment with NKX3-2 [19], 10.6 upbm affinity estimate (log intensity, higher = more binding, comparable within an allelic series).
Regarding TATTTTAA, the binding signal is 11 upbm affinity estimate (log intensity, higher = more binding, comparable within an allelic series) with PAX4 [1]; 11.2 upbm affinity estimate (log intensity, higher = more binding, comparable within an allelic series) in the experiment with PAX4 [2]; 11 upbm affinity estimate (log intensity, higher = more binding, comparable within an allelic series) with PAX4 [3]; 10.6 upbm affinity estimate (log intensity, higher = more binding, comparable within an allelic series) with PAX4 [5]; 10.6 upbm affinity estimate (log intensity, higher = more binding, comparable within an allelic series) with PAX4 [6].
Turning to AGACAGCT, the binding signal with PAX4 [1] is 9.26 upbm affinity estimate (log intensity, higher = more binding, comparable within an allelic series); with PAX4 [2] it was 9.25 upbm affinity estimate (log intensity, higher = more binding, comparable within an allelic series); with PAX4 [3], 9.61 upbm affinity estimate (log intensity, higher = more binding, comparable within an allelic series); in the experiment with PAX4 [4], 9.5 upbm affinity estimate (log intensity, higher = more binding, comparable within an allelic series); with PAX4 [5], 9.46 upbm affinity estimate (log intensity, higher = more binding, comparable within an allelic series); with PAX4 [6], 9.5 upbm affinity estimate (log intensity, higher = more binding, comparable within an allelic series).
